An excerpt weighted towards active compounds, which were near 1.7% of everything screened.
p53ts 32C tox: cytotoxicity in p53ts cells at permissive temperature; H1299-p53A138V at 32C, ATP luminescence viability, 24 h; Potency, µM (series often up to 46.1 µM), without a hit: top-dose activity change, negative = cytotoxicity, hits mostly cytotoxic; 0.93% of 130,000 active; AID 924;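 also: 0% = DMSO and -100% = full killing by reference compound; nearly all actives have a fitted effect of over 55% in size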
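Cells: H1299 p53ts (A138V), 600/well, pre-incubated 16–30 h at 37C. Cpd up to 46 uM, 24 h, 32C. Readout: ATPlite luminescence, 20 min RT. Normalization: DMSO vs tamoxifen 100 uM. AC50 by Hill equation.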
p53ts 39C tox: cytotoxicity in p53ts cells at nonpermissive temperature; H1299-p53A138V viability at 39C, ATP luminescence, 24 h; Potency, µM (highest dose often 46.1 µM), for the others: top-dose activity change, negative = cell killing, hits mostly cytotoxic; 1.5% of 130,000 active; AID 902; also: % is scaled to controls: 0 for no effect and ±100 for the full control effect; nearly all actives have a fitted effect of over 55% in size
IkB signaling: suppresses IkB signaling in ABC-DLBCL reporter cells. AID 445. Potency, µM (titrated, usually from 57.1 µM), for inactives: at the highest dose IkBa stabilization activation. ABC-DLBCL IkBa-CBG/CBR dual luciferase ratio, 4 h; response scale: scaled: untreated 0%, proteasome inhibitor 100%. 0.04% of 110,000 active; active = well fitted curve in the direction sought with a large enough effect in the signal ratio, not every such curve was filed as active; inconclusive = small, poorly fitted or top-dose-only effect, or a change in a side signal; the % refers to the signal ratio;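 also: the direction sought is a rising ratio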
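In this assay, an IκBα–CBG68 fusion accumulates when IKK-driven degradation is blocked; native CBR normalizes for cell number. OCI-Ly3 cells were treated 4 h with compound and doxycycline, then green and red light read after Chroma-Glo addition.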
Imprint erasure: induces erasure of genomic imprints in mouse ES cells; mouse ES Peg3-LacZ reporter, beta-gal luminescence, 40 h; Potency, µM (doses to about 60.7 µM), for the others: top-dose activity change, positive = activation, actives largely listed as activators; 0.02% of 110,000 active; AID 1948
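Each well holds 300 Peg3LacZ-Neo (maternal) female ES cells incubated 40 h at 37C, 5% CO2. LacZ is measured by BetaGlo luminescence, with AC50 and maximum efficacy derived from dose-response curves.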
Starred values were filed as active, the others as inactive; ! = a repeat was not active; [ ] = another dose, or the depositor's remark. Unless noted, calls follow the shape of the dose curve; as a rule, active = well fitted curve in the direction sought with a large enough effect; inconclusive = small, poorly fitted or top-dose-only effect, or another doubt; inactive = no such curve, though single readings can be large; an effect the other way counts as inactive or inconclusive. Potency is read from the fitted curve at half-maximal effect.

Screening Cc1cccc2c1Oc1ccccc1[C@@H]2NC(=O)c1ccc([N+](=O)[O-])cc1 returned p53ts 32C tox 7%[9.22 µM], p53ts 39C tox 10%[9.22 µM], IkB signaling 2%[11.4 µM] and Imprint erasure 11%[10.9 µM].
COc1ccc(CCN2CCC(Nc3nc4ccccc4n3Cc3ccc(F)cc3)CC2)cc1 was read as p53ts 32C tox -15%, p53ts 39C tox 13µM*!, IkB signaling 5%[25.6 µM] and Imprint erasure -42%.
For O=C(NCCc1ccccc1Cl)c1ccc2c(c1)nc1n2CCCCC1 the results were p53ts 32C tox 4µM*, p53ts 39C tox 2.5µM*, IkB signaling inconclusive and Imprint erasure -27%[10.9 µM].
For Clc1ccccc1-c1nccc(NCCN2CCOCC2)n1 the results were p53ts 32C tox -1%, p53ts 39C tox -13%, IkB signaling 0%[11.4 µM] and Imprint erasure -13%.
For CC(=O)c1cc2c(cc1O)OC(C)(C)C=C2 the results were p53ts 32C tox -16%, p53ts 39C tox 3% and Imprint erasure -3%.
Screening O=C(NCC1CCN(Cc2ccc(F)cc2)CC1)c1cc2ccc3cccnc3c2[nH]1 returned p53ts 32C tox -9%, p53ts 39C tox -23%, IkB signaling inconclusive and Imprint erasure 4%[10.9 µM].
COc1cc2c(C=O)c3c4c(cc(OC)c(OC)c4c2cc1OC)CCN3C was read as p53ts 32C tox inconclusive, p53ts 39C tox 16µM* and Imprint erasure -19%.
Screening COc1cc(-c2nc(-c3ccccn3)no2)cc(OC)c1OC returned p53ts 32C tox -24%, p53ts 39C tox -21%, IkB signaling inconclusive and Imprint erasure -23%.
`COC(=O)c1ccc2c(=O)n(CCCCCC(=O)N3CCN(c4cc(C)ccc4C)CC3)c(=O)[nH]c2c1` gave p53ts 32C tox 16µM*, p53ts 39C tox 6.3µM*, IkB signaling inconclusive and Imprint erasure 13%[10.9 µM].
For O=C(Nc1ccc(C(F)(F)F)cc1)C(Cc1ccccc1)n1cccc1 (configuration not stated) the results were p53ts 32C tox -10%, p53ts 39C tox 20µM*, IkB signaling inconclusive and Imprint erasure -10%[10.9 µM].
Screening NC[C@@H]1O[C@@H](O[C@H]2[C@@H](O)[C@H](O[C@@H]3[C@H](O)[C@H](N)C[C@H](N)[C@H]3O[C@@H]3O[C@@H](CO)[C@H](O)[C@H](O)[C@@H]3N)O[C@H]2CO)[C@H](N)[C@H](O)[C@@H]1O returned p53ts 32C tox -10%, p53ts 39C tox 4% and IkB signaling inconclusive.
For COc1ccc(NC(=O)c2nc(S(=O)(=O)Cc3ccc(C)cc3)ncc2Cl)cc1 the results were p53ts 32C tox inconclusive, p53ts 39C tox 6.3µM*, IkB signaling -4% and Imprint erasure -30%[10.9 µM].
Cc1ccc(S(=O)(=O)c2nc(-c3ccc(F)cc3)oc2N2CCN(c3ccccc3)CC2)cc1 was read as p53ts 32C tox 12%, p53ts 39C tox 14%, IkB signaling 0% and Imprint erasure -4%[10.9 µM].
CC(=O)Nc1ccc(N/C=C/C(=O)c2ccc(C)o2)cc1 was read as p53ts 32C tox -28%, p53ts 39C tox -22%, IkB signaling 0% and Imprint erasure inconclusive.
Screening Cc1cc(C)c2sc(N(Cc3cccnc3)C(=O)CCS(=O)(=O)c3ccccc3)nc2c1 returned p53ts 32C tox -1%, p53ts 39C tox 16µM*, IkB signaling 1% and Imprint erasure 19%[10.9 µM].
Screening Cc1cc(N2CCN(C)CC2)nc2ccc(NC(=O)Nc3cccc(Cl)c3)cc12 returned p53ts 32C tox inconclusive, p53ts 39C tox 25µM*, IkB signaling -5% and Imprint erasure 10%[10.9 µM].
Screening Cc1ccc2nc(-c3ccccn3)oc2c1 returned p53ts 32C tox 3.2µM*, p53ts 39C tox 5µM*, IkB signaling 1% and Imprint erasure -91%.
`COc1cccc2c1OC(=O)CC2c1ccccc1C` (configuration not stated) gave Imprint erasure -12%[97.3 µM].
Screening O=C1OC(=O)c2ccccc21 returned p53ts 32C tox 18%[1.84 µM], p53ts 39C tox 7%, IkB signaling 0% and Imprint erasure -3%.
Cc1sc2ncnc(Sc3nnnn3-c3ccc(Cl)cc3)c2c1C was read as p53ts 32C tox 10µM*, p53ts 39C tox 5µM*, IkB signaling inconclusive and Imprint erasure -20%.
`COc1ccccc1C(=O)Nc1ccc2c(c1)nc1n2CCSC1` gave p53ts 32C tox 4µM*, p53ts 39C tox 3.2µM*, IkB signaling 6% and Imprint erasure -51%.
Screening CCCCN(CCCNC(=O)c1cc(Nc2ccc(OC)cc2)nc2ccccc12)Cc1ccccc1 returned p53ts 32C tox -8%, p53ts 39C tox -26%, IkB signaling -2% and Imprint erasure -10%[10.9 µM].
Screening C[C@@H]1O[C@@H](OC[C@@H]2O[C@@H](Oc3c(-c4ccc(O)c(O)c4)oc4cc(O)cc(O)c4c3=O)[C@H](O)[C@H](O)[C@@H]2O)[C@H](O)[C@H](O)[C@@H]1O returned IkB signaling -1%[11.4 µM].
Screening CCc1ccc(NC(=O)CSc2nnc3[nH]c(=O)cc(-c4ccccc4)n23)cc1 returned p53ts 32C tox 2%, p53ts 39C tox 6.3µM*, IkB signaling 3% and Imprint erasure 7%[10.9 µM].
`Oc1ccc(/C=C/c2cc(O)cc(O)c2)cc1` gave p53ts 32C tox 10µM*!, p53ts 39C tox 6.3µM*, IkB signaling 0% and Imprint erasure -39%.
`Fc1cccc2sc(Nc3nnc(-c4ccco4)o3)nc12` gave p53ts 32C tox inconclusive, p53ts 39C tox inconclusive, IkB signaling inconclusive and Imprint erasure -62%.
`CCOC(=O)CSc1nc2ccc(NC(=O)c3ccc(C)cc3)cc2s1` gave p53ts 32C tox 13µM*, p53ts 39C tox 10µM*, IkB signaling inconclusive and Imprint erasure 14%[10.9 µM].
CCOC(=O)CC(NS(=O)(=O)c1ccc2[nH]c3c(c2c1)CCCC3)c1ccccc1Cl (configuration not stated) was read as p53ts 32C tox 32%, p53ts 39C tox 13µM*, IkB signaling 0% and Imprint erasure -14%[10.9 µM].
For Cc1ccc(-c2cn3nc(N4CCC(C(=O)Nc5ccccc5C)CC4)sc3n2)cc1 the results were p53ts 32C tox 2%.
Screening CC(C)(C)C(=O)[C@H](C(c1ccccc1)N1CCOCC1)N1CCOCC1 (some centres not stated) returned Imprint erasure -6%[10.9 µM].
Screening N[C@@H](Cc1c[nH]c2ccccc12)C(=O)NCC(=O)O returned IkB signaling 0%[11.4 µM].
O=C(NC1CCCCC1)c1cc(Nc2cccc(C(F)(F)F)c2)nc2ccccc12 was read as p53ts 32C tox -6%, p53ts 39C tox -15%, IkB signaling 0% and Imprint erasure -4%[10.9 µM].
Cn1c(-c2nc(-c3ccccc3)cs2)nc2ccccc21 was read as p53ts 32C tox inconclusive, p53ts 39C tox inconclusive and Imprint erasure 13%.
`N[C@H](Cc1ccc(F)cc1)C(=O)O` gave p53ts 32C tox 16%, p53ts 39C tox -4% and IkB signaling 9%.

From PubChem
